Laboratory results taken from PubChem BioAssay AID1159580 (chemical genetic matrix, 2015).
About 2,000 (36%) of roughly 5,500 compounds were called active. Another 18% or so got no clear call; they are omitted. No stated cut-off is given here; in the data, active means normalized growth mostly below about 0.91 (no sharp cut-off); inconclusive means no clear call, values can overlap the other calls; inactive means mostly above about 0.92. The list shows a part of the results.

Assay: chemical genetic growth profiling, strain panel (AID 1159580);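 further: tested at 20 µM; growth read once vehicle control cultures reached saturation at 30 °C; 1 = growth at the plate median or of vehicle wells; lower values mean less growth of the strain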
Conditions: S. cerevisiae deletion strains, growth OD

Measured: normalized growth

CC(=O)OCCCCN1C(=O)c2ccccc2C1=O
inactive: locus YAL013W, strain DEP1, active compounds read low 0.995 | locus YBR229C, strain ROT2, active compounds read low 1 | locus YCL061C, strain MRC1, active compounds read low 0.986 | locus YDL101C, strain DUN1, active compounds read low 1.04 | locus YDL134C, strain PPH21, active compounds read low 1 | locus YDR150W, strain NUM1, active compounds read low 0.988 | locus YEL061C, strain CIN8, active compounds read low 0.995 | locus YGR078C, strain PAC10, active compounds read low 1.01 | locus YHR030C, strain SLT2, active compounds read low 0.943 | locus YHR087W, strain rtc3, active compounds read low 1.01 | locus YJL187C, strain SWE1, active compounds read low 1 | locus YJR043C, strain POL32, active compounds read low 0.997 | locus YJR075W, strain HOC1, active compounds read low 0.977 | locus YKL190W, strain CNB1, active compounds read low 0.999 | locus YLR039C, strain RIC1, active compounds read low 1.02 | locus YLR058C, strain SHM2 (second series), active compounds read low 0.994 | locus YLR085C, strain ARP6, active compounds read low 0.967 | locus YLR262C, strain YPT6, active compounds read low 1.02 | locus YML094W, strain GIM5, active compounds read low 1.05 | locus YMR219W, strain ESC1, active compounds read low 1 | locus YMR263W, strain SAP30, active compounds read low 0.996 | locus YNL153C, strain GIM3, active compounds read low 1.02 | locus YNL298W, strain CLA4 (second series), active compounds read low 0.983 | locus YNL322C, strain KRE1, active compounds read low 1 | locus YNR030W, strain Alg12, active compounds read low 0.995 | locus YOL006C, strain TOP1, active compounds read low 0.993 | locus YPL055C, strain LGE1, active compounds read low 1 | locus YPL241C, strain CIN2, active compounds read low 1.05 | locus YPR135W, strain CTF4, active compounds read low 0.975
